Assay outcomes deposited in PubChem BioAssay by several laboratories.
Beta cell apopt: blocks beta cell apoptosis; INS-1E cytokine-induced death, ATP luminescence, 48 h; percent of positive-control rescue, neutral wells zero; protection from apoptosis, % (test concentration not listed); 300,000 compounds, 0.8% hits; AID 435005;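 active = Every replicate reaches about 75%, or at least half do and their mean reaches it too, limit read from the data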;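 note: 0% = cytokine-treated negative control wells and 100% = positive control rescue; higher means more ATP so stronger rescue from cytokine killing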
Gli-Sufu antag: Gli-Sufu pathway antagonism | Sufu-KO-LIGHT fibroblasts, Gli luciferase reporter luminescence | inhibition, % at 5 µM | 340,000 compounds, 0.74% hits | AID 588413;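 active = inhibition above about 55%, limit read from the data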;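 note: 0% = DMSO-treated cells and 100% = wells with medium but no cells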
GRIN3A LBD mod: NR3A (human) ligand-binding domain modulation; NR3A LBD differential scanning fluorimetry, Tm shift; 0% = protein alone, 100% = glycine-bound protein; Tm shift relative to glycine control, % at 25 µM; 340,000 compounds, 2.5% hits; AID 1259313;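 active = melting temperature shift of at least 10% of the positive control shift, at one fixed dose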
MPTP inh: permeability transition pore inhibition; isolated mouse mitochondria, Ca2+ swelling absorbance, 30 min; AID 602449; 360,000 compounds, 1.4% hits; inhibition, % at 10 µM;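 active = inhibition of 50% or more, scaled per plate between neutral and stimulator controls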;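 note: 0% = DMSO wells given calcium and 100% = 1 mM EGTA wells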
Mdm2-MdmX inh: inhibitors of human Mdm2/MdmX interaction; O15151+Q00987; SaOS-2 split-luciferase Mdm2/MdmX complementation, luminescence; inhibition, % at 8 µM; 330,000 compounds, 3% hits; AID 485346;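 active = inhibition of at least 50% at 8 µM in the primary screen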
Target sequence (O15151 whole entry, looked up): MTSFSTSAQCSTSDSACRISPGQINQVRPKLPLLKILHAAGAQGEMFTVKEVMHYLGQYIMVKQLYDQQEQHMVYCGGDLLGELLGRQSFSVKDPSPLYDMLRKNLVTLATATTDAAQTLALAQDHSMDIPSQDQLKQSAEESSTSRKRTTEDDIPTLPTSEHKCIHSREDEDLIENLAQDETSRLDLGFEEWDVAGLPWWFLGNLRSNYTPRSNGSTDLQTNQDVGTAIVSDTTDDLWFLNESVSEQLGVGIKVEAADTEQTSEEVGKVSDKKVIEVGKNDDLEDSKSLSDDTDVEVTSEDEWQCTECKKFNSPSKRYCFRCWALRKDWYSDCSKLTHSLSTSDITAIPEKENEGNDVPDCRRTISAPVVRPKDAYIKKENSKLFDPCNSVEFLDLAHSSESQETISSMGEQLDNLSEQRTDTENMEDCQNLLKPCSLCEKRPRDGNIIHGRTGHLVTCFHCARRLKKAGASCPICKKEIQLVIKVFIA
Target sequence (Q00987 whole entry, looked up): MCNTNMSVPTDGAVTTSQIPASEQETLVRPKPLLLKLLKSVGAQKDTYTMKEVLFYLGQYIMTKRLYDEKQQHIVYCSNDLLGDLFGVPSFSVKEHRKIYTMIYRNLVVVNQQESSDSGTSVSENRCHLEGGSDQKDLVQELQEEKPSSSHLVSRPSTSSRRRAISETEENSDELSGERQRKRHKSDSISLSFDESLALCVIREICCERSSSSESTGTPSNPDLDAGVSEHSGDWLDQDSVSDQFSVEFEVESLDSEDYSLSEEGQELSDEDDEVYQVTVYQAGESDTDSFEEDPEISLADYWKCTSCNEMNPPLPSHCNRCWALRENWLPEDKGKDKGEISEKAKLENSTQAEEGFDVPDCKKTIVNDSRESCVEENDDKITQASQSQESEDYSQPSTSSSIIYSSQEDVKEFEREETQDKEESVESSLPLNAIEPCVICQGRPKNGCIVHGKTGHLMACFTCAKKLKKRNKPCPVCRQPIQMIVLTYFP
CSC inhib: blocks cancer stem cells; cancer stem cell-like cells viability, luminescence; inhibition, % at 7.5 µM; 300,000 compounds, 1.1% hits; AID 2717; in the data active = inhibition above about 75%; tested in HMLE shEcad cells
Rh123 counter: membrane potential counter-screen of mitochondrial pore inhibitors; 5,000 compounds, 78% hits; shares compounds with MPTP inh; AID 624504; isolated mitochondria, Rhodamine 123 fluorescence; inhibition, % at 10 µM; in the data active = inhibition above about 22%;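 note: 0% = DMSO vehicle and 100% = positive control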
MPTP swell DR: dose response confirmation of mitochondrial permeability transition pore inhibitors; shares compounds with MPTP inh; isolated mitochondria swelling, absorbance; IC50, µM; 780 compounds, 58% hits; AID 651561; in the data active = IC50 below about 20 µM
MPTP cs DR: active in counter-screen for permeability transition pore inhibitors; shares compounds with MPTP inh; isolated mitochondria counterscreen, fluorescence read-out; IC50, µM; 780 compounds, 49% hits; in the data active = IC50 below about 80 µM
Active calls of the source: *. Shown are actives, neighbours in structure and some others; about 6.6% of the full set was active somewhere.

What do the screens show for `O=C(COc1ccc(Br)cc1)Nc1ccncc1`?
Beta cell apopt: -11; Gli-Sufu antag: 7; GRIN3A LBD mod: -4; MPTP inh: 55*; Mdm2-MdmX inh: 4; CSC inhib: -10; Rh123 counter: 58*

How did CN1N=C(C(=O)NC2CCCc3c2cnn3-c2ccc(F)cc2F)CCC1=O (stereo not drawn) do in these assays?
Beta cell apopt: 2; Gli-Sufu antag: 9; GRIN3A LBD mod: -3; MPTP inh: 0; Mdm2-MdmX inh: -6; CSC inhib: 1

What do the screens show for `Cc1cc(NC(=O)COC(=O)c2ccccc2O)no1`?
Beta cell apopt: -5; Gli-Sufu antag: 1; GRIN3A LBD mod: 0; MPTP inh: 0; Mdm2-MdmX inh: -8; CSC inhib: -8

How did O=C(Nc1ccc(F)cc1)C(c1cccc(F)c1)N1CCN(c2cccc(C(F)(F)F)n2)CC1 (stereo not drawn) do in these assays?
MPTP inh: 10

Results for COCc1[nH]c(=S)[nH]c(=O)c1C ?
Beta cell apopt: 1; Gli-Sufu antag: -1; GRIN3A LBD mod: 0; MPTP inh: 1; Mdm2-MdmX inh: 2; CSC inhib: -23

Results for Cc1ccccc1CN1C(=O)CN(S(C)(=O)=O)CC1(C)C(=O)NC(C)C (stereo not drawn) ?
MPTP inh: 0

How did CCC(C)(C(=O)NC1CCCCC1)N(Cc1ccco1)C(=O)Cc1cccs1 (stereo not drawn) do in these assays?
Beta cell apopt: -12; Gli-Sufu antag: 15; GRIN3A LBD mod: 0; MPTP inh: -1; Mdm2-MdmX inh: -3; CSC inhib: -8

What do the screens show for `CCOC(=O)C1(CCOC)CCN(Cc2cccc(OCc3ccccc3)c2)CC1`?
Gli-Sufu antag: 34; GRIN3A LBD mod: -2; MPTP inh: 55*; Mdm2-MdmX inh: 8; CSC inhib: 5; Rh123 counter: 10; MPTP swell DR: 15*; MPTP cs DR: 26*

Results for COc1c([N+](=O)[O-])c(=O)n(-c2ccccc2)c2ccccc12 ?
Beta cell apopt: 8; Gli-Sufu antag: 4; GRIN3A LBD mod: -2; MPTP inh: -2; Mdm2-MdmX inh: 16; CSC inhib: 8

What do the screens show for `S=C(NCc1ccc2c(c1)OCO2)NC1CCN(Cc2ccccc2)CC1`?
Beta cell apopt: -4; Gli-Sufu antag: 22; GRIN3A LBD mod: 0; MPTP inh: 74*; Mdm2-MdmX inh: 15; CSC inhib: -1; Rh123 counter: 4; MPTP swell DR: 11*; MPTP cs DR: 54*

Results for O=C(NCCSCc1ccco1)c1ccc(=O)[nH]c1 ?
Beta cell apopt: -3; Gli-Sufu antag: 23; GRIN3A LBD mod: 1; MPTP inh: 0; Mdm2-MdmX inh: 4; CSC inhib: -7

Results for COc1ccccc1NC(=O)CCN1C(=O)C2CC=CCC2C1=O (stereo not drawn) ?
Beta cell apopt: -5; Gli-Sufu antag: -12; GRIN3A LBD mod: 1; MPTP inh: 0; Mdm2-MdmX inh: 21; CSC inhib: 1

How did CO[C@@H]1CN(C)C(=O)c2cc(NC(=O)Nc3cc(F)ccc3F)ccc2OC[C@H](C)N(C(=O)c2cnccn2)C[C@@H]1C do in these assays?
MPTP inh: -1

How did COc1ccc2ccccc2c1/C=N/NC(=O)c1nnn(-c2nonc2N)c1CN(C)C do in these assays?
Beta cell apopt: 1; Gli-Sufu antag: 33; GRIN3A LBD mod: 0; MPTP inh: 0; Mdm2-MdmX inh: 8; CSC inhib: -4

Results for [O-]/C(=C(\C(=S)Nc1ccc(SC(F)F)cc1)[n+]1cccc(CO)c1)c1ccc(Cl)s1 ?
Beta cell apopt: -5; Gli-Sufu antag: 1; GRIN3A LBD mod: 2; MPTP inh: 101*; Mdm2-MdmX inh: 13; CSC inhib: 7; Rh123 counter: 85*

Results for CCOc1ccc2nc(N(CCN(C)C)C(=O)c3cc4ccccc4cc3OC)sc2c1 ?
Beta cell apopt: 0; Gli-Sufu antag: 22; GRIN3A LBD mod: 2; MPTP inh: 1; Mdm2-MdmX inh: 44; CSC inhib: -9

What do the screens show for `O=C(Nc1ccc([N+](=O)[O-])cc1)c1cc(Cl)sc1Cl`?
Gli-Sufu antag: -45; GRIN3A LBD mod: -4; MPTP inh: 89*; Mdm2-MdmX inh: 20; CSC inhib: -16; Rh123 counter: 85*

What do the screens show for `CC(C)S(=O)(=O)c1csc(NC(=O)Nc2cccc([N+](=O)[O-])c2)c1Cl`?
Beta cell apopt: 12; Gli-Sufu antag: -7; GRIN3A LBD mod: 29*; MPTP inh: 84*; Mdm2-MdmX inh: 36; CSC inhib: 23; Rh123 counter: 69*

What do the screens show for `COC(=O)/C=C1/SC(=Nc2ccc(Cl)c(Cl)c2)NC1=O`?
Beta cell apopt: 0; Gli-Sufu antag: 4; GRIN3A LBD mod: 18*; MPTP inh: 58*; Mdm2-MdmX inh: 18; CSC inhib: 54; Rh123 counter: 25*

Results for CCOc1ccc(N(C)S(=O)(=O)c2ccc(C)c(C(=O)OCC(=O)c3c[nH]c4ccccc34)c2)cc1 ?
Beta cell apopt: 75*; Gli-Sufu antag: 33; GRIN3A LBD mod: 31*; MPTP inh: 51*; Mdm2-MdmX inh: 32; CSC inhib: 17; Rh123 counter: 30*

What do the screens show for `Cc1ccc(NC(=O)c2c(C(F)(F)F)nn(C)c2SCc2cccc(C(F)(F)F)c2)cc1C`?
Beta cell apopt: 88*; Gli-Sufu antag: 46; GRIN3A LBD mod: -1; MPTP inh: 68*; Mdm2-MdmX inh: -4; CSC inhib: 36; Rh123 counter: 83*

Results for COC(=O)c1cc(CSc2nc3ccccc3[nH]2)oc1C ?
Beta cell apopt: -3; Gli-Sufu antag: -32; GRIN3A LBD mod: 3; MPTP inh: 82*; Mdm2-MdmX inh: -108; CSC inhib: -7; Rh123 counter: 40*

What do the screens show for `CCCCN1C(=O)C(CC(=O)NC2CCCC2)CC(C(=O)N(C(C)C)C(C)C)=C1C` (stereo not drawn)?
MPTP inh: -2

How did CCCCC(=O)N(C)c1c(CC)nc2c(OCC(=O)c3ccc(Cl)cc3Cl)cccn12 do in these assays?
MPTP inh: 1
